Test results reported in PubChem BioAssay (EPA / NIEHS).
Calls of active or inactive are those of the source. How the source made its calls: active means hit-call score of the fitted dose curve at least 0.9, where 1 is the maximum; inactive means score below 0.9.

What was measured:
[1] = APR_HepG2_P-H2AX_72hr: Apredica 72-hour HepG2 Assay for H2AX Phosphorylation (AID 2282916); conditions: imaging, actives raise or lower the signal;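 further: phospho-histone H2A.x immunostain intensity per cell marking DNA damage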
In short: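 Readout: phospho-H2A.x immunofluorescence (FITC secondary) plus Hoechst nuclear stain, high-content imaging at 20x, six fields/well. HepG2, 72 hr compound exposure, 0.39–200 uM, final DMSO 0.5% v/v. Gain or loss fitted relative to DMSO baseline.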

[2] = APR_HepG2_MitoMembPot_72hr: Apredica 72-hour HepG2 Assay for Mitochondrial Membrane Potential (AID 2282917); conditions: imaging, actives raise or lower the signal
In short: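 HepG2 cells exposed 72 h to compounds at 0.39–200 uM (0.5% v/v DMSO, duplicates); MitoTracker Red CMXRos 250 nM loaded 30 min before 3.7% formaldehyde fixation, imaged by HCS fluorescence. Bidirectional fit versus DMSO.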

[3] = APR_HepG2_MitoticArrest_72hr: Apredica 72-hour HepG2 Assay for Mitotic Arrest (AID 2282918); conditions: high-content imaging, actives raise or lower the signal
In short: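 Using high-content imaging of fixed HepG2 cells, phospho-histone H3 signal was measured following a 72 hr incubation with ten-point compound dilutions up to 200 uM. DMSO served as the negative control and baseline for bidirectional curve fitting.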

[4] = APR_HepG2_MicrotubuleCSK_72hr: Apredica 72-hour HepG2 Assay for Microtubule CSK Stabilty (AID 2282919); conditions: HepG2 microtubule cytoskeleton, high-content imaging, actives raise or lower the signal
In short: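 Ten-point dosing (0.39–200 uM, 0.5% DMSO) of HepG2 for 72 hr, with taxol as the cytoskeletal positive control. The cells were formaldehyde-fixed and then stained with alpha-tubulin/Cy5 and Hoechst. Imaging at 20x used a −2 um Z offset for tubulin.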

[5] = APR_HepG2_P-H2AX_24hr: Apredica 24-hour HepG2 Assay for H2AX Phosphorylation (AID 2282920); conditions: high-content imaging, actives raise or lower the signal
In short: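 Human HepG2 liver cells, treated 24 hr with test chemicals (0.39–200 uM, final DMSO 0.5% v/v), are fixed and co-stained for phospho-H2A.x and c-Jun with Hoechst. Imaged intensity is fitted in both directions against DMSO controls.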

[6] = APR_HepG2_StressKinase_72hr: Apredica 72-hour HepG2 Assay for Stress Kinase (AID 2282921); conditions: HepG2 stress kinase (phospho-c-Jun) imaging, actives raise or lower the signal
In short: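 Phospho-c-Jun immunofluorescence measured by high-content imaging at 20x, six fields per well; bidirectional curve fitting against DMSO as baseline. Dosing: 0.39–200 uM, 72 h, 0.5% DMSO final.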

[7] = APR_HepG2_StressKinase_24hr: Apredica 24-hour HepG2 Assay for Stress Kinase (AID 2282922); conditions: HepG2 stress kinase (phospho-c-Jun) imaging, actives raise or lower the signal
In short: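 After 24 hr compound treatment (up to 200 uM, final DMSO 0.5% v/v), HepG2 cells are fixed and multiplex-labeled; phospho-c-Jun intensity is captured by high-content fluorescence imaging and analyzed relative to DMSO.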

[8] = APR_HepG2_p53Act_72hr: Apredica 72-hour HepG2 Assay for p53 Activation (AID 2282923); conditions: high-content imaging, actives raise or lower the signal;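 further: average cellular p53 protein immunofluorescence intensity in HepG2 cells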
In short: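 Readout: p53 immunofluorescence quantified by automated high-content imaging at 20x, six fields per well, nuclei located via Hoechst. Dosing ran 72 hr over ten concentrations from 0.39 to 200 uM; bidirectional curve fitting against DMSO baseline.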

[9] = APR_HepG2_MitoMass_72hr: Apredica 72-hour HepG2 Assay for Mitochondrial Mass (AID 2282924); conditions: high-content imaging, actives raise or lower the signal;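 further: MitoTracker Red CMXRos stain intensity per cell imaged as mitochondrial mass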
In short: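 Steps: treat HepG2 72 hr (0.39–200 uM, duplicate wells); load MitoTracker Red CMXRos, 250 nM, 30 min; fix with 3.7% formaldehyde, permeabilise with 0.5% Triton X-100; capture images, nuclei via Hoechst 33342; fit bidirectionally against DMSO.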

[10] = APR_HepG2_NuclearSize_72hr: Apredica 72-hour HepG2 Assay for Nuclear Size (AID 2282925); conditions: high-content imaging, actives raise or lower the signal
In short: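 Compounds (0.39–200 uM, final DMSO 0.5%) were applied to HepG2 for 72 hr. Cells were then formaldehyde-fixed, permeabilized and labelled with Hoechst 33342. Nuclear diameter was quantified from six images per well.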

SMILES | outcome [1] | outcome [2] | outcome [3] | outcome [4] | outcome [5] | outcome [6] | outcome [7] | outcome [8] | outcome [9] | outcome [10] | AC50 [3] | AC50 [1] | AC50 [7] | AC50 [8] | AC50 [2] | AC50 [5] | AC50 [6] | AC50 [10] | AC50 [4] | AC50 [9]
CCCCCCCCCC(=O)O | inactive | inactive | inactive | inactive | inactive | inactive | inactive | inactive | inactive | inactive | – | – | – | – | – | – | – | – | – | –
O=CCCCC=O | inactive | inactive | inactive | inactive | inactive | inactive | inactive | inactive | inactive | inactive | – | – | – | – | – | – | – | – | – | –
CC(C)(C)c1csc(-c2cc3cc(OCc4ccccc4CC(=O)O)ccc3o2)n1 | inactive | inactive | inactive | inactive | inactive | inactive | inactive | inactive | inactive | inactive | – | – | – | – | – | – | – | – | – | –
CO[C@H]1/C=C/O[C@@]2(C)Oc3c(C)c(O)c4c(O)c(c(/C=N/N5CCN(C)CC5)c(O)c4c3C2=O)NC(=O)/C(C)=C\C=C\[C@H](C)[C@H](O)[C@@H](C)[C@@H](O)[C@@H](C)[C@H](OC(C)=O)[C@@H]1C | inactive | inactive | – | inactive | inactive | inactive | inactive | inactive | inactive | inactive | 46.2 µM (active) | – | – | – | – | – | – | – | – | –
CC[C@@H]1C[C@H](N(Cc2cc(C(F)(F)F)cc(C(F)(F)F)c2)C(C)=O)c2cc(C(F)(F)F)ccc2N1C(=O)OC(C)C | inactive | inactive | inactive | inactive | inactive | inactive | inactive | inactive | inactive | inactive | – | – | – | – | – | – | – | – | – | –
CC(=O)N1CCN(c2ccc(OC[C@H]3CO[C@](Cn4ccnc4)(c4ccc(Cl)cc4Cl)O3)cc2)CC1 | – | inactive | – | inactive | inactive | inactive | – | – | inactive | inactive | 75.9 µM (active) | 32.3 µM (active) | 74.9 µM (active) | 14.5 µM (active) | – | – | – | – | – | –
Cc1occc1C(=O)Nc1ccc(C(=O)N2CCC(F)(F)/C(=C\C(=O)N3CCC(N4CCCCC4)CC3)c3ccccc32)cc1 | inactive | inactive | – | inactive | inactive | inactive | inactive | – | inactive | inactive | 20.7 µM (active) | – | – | 29 µM (active) | – | – | – | – | – | –
CCCCCCCCOC(=O)c1cc(O)c(O)c(O)c1 | – | – | – | inactive | – | inactive | – | – | inactive | inactive | 68.3 µM (active) | 5.88 µM (active) | 52.1 µM (active) | 4.98 µM (active) | 23.8 µM (active) | 45.6 µM (active) | – | – | – | –
Clc1ccccc1C(c1ccccc1)(c1ccccc1)n1ccnc1 | – | inactive | – | inactive | – | – | – | – | inactive | – | 24.8 µM (active) | 25.8 µM (active) | 62 µM (active) | 29.8 µM (active) | – | 79.4 µM (active) | 29.3 µM (active) | 55.5 µM (active) | – | –
CC(C)(C)c1cc(/C=C2\SC(N)=NC2=O)cc(C(C)(C)C)c1O | – | inactive | – | – | – | – | – | – | – | inactive | 40.3 µM (active) | 41.6 µM (active) | 60 µM (active) | 35.2 µM (active) | – | 55.2 µM (active) | 60.5 µM (active) | – | 27.4 µM (active) | 86.1 µM (active)
CCCCOC(=O)CC(CC(=O)OCCCC)(OC(C)=O)C(=O)OCCCC | – | inactive | – | – | inactive | – | inactive | – | inactive | inactive | 42 µM (active) | 56.2 µM (active) | – | 57.9 µM (active) | – | – | 56.4 µM (active) | – | 43.6 µM (active) | –
Cc1cn([C@H]2C[C@H](N=[N+]=[N-])[C@@H](CO)O2)c(=O)[nH]c1=O | inactive | inactive | inactive | inactive | inactive | inactive | inactive | inactive | inactive | inactive | – | – | – | – | – | – | – | – | – | –
CCN(CC)C(=O)c1cc(S(=O)(=O)Cc2ccccc2)c(N2CCC(c3ccccc3)CC2)cc1N(CC)CCN(C)C | – | – | – | – | – | inactive | inactive | inactive | inactive | inactive | 1.12 µM (active) | 0.876 µM (active) | – | – | 1.88 µM (active) | 1.93 µM (active) | – | – | 7.7 µM (active) | –
COc1cccc([C@H](O)C2CCN(CCc3ccc(F)cc3)CC2)c1OC | inactive | inactive | – | – | inactive | inactive | inactive | inactive | inactive | inactive | 102 µM (active) | – | – | – | – | – | – | – | 103 µM (active) | –
O=C1CCC(C2CCCCC2)CC1 | inactive | inactive | inactive | inactive | inactive | inactive | inactive | inactive | inactive | inactive | – | – | – | – | – | – | – | – | – | –
CN(C[C@@H](CC[N+]12CCC(C3CCCCC3)(CC1)CC2)c1ccc(Cl)c(Cl)c1)C(=O)c1cc(C(F)(F)F)cc(C(F)(F)F)c1 | – | – | – | – | – | inactive | inactive | – | inactive | inactive | 36.3 µM (active) | 31.8 µM (active) | – | 26.7 µM (active) | 47.8 µM (active) | 35.1 µM (active) | – | – | 28.4 µM (active) | –
O=c1c(-c2ccc(O)cc2)coc2cc(O)cc(O)c12 | inactive | – | inactive | inactive | inactive | inactive | inactive | – | inactive | inactive | – | – | – | 72.9 µM (active) | 57 µM (active) | – | – | – | – | –
CCCCOC(=O)c1ccc(O)cc1 | inactive | inactive | inactive | inactive | inactive | inactive | inactive | inactive | inactive | inactive | – | – | – | – | – | – | – | – | – | –
CC(O)CC(C)(C)O (stereo not given) | inactive | – | inactive | inactive | inactive | inactive | inactive | inactive | inactive | inactive | – | – | – | – | 1.62 µM (active) | – | – | – | – | –
